Screening data deposited in PubChem BioAssay by National Center for Advancing Translational Sciences (NCATS).
PINK1 modulator: A Quantitative High throughput Screen to Identify Chemical Modulators of PINK1 Expression | PINK1 immunofluorescence, high-content cytometry, 24 h | Potency, µM (highest dose often 76.6 µM), most hits filed as activators | 410,000 compounds, 0.2% hits | AID 624263, 2012; active = well fitted activation curve with a large enough effect; inconclusive = small, poorly fitted or top-dose-only effect; cell line not stated here; note: nearly all actives have a fitted effect of over 65% in size
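Fluorescence from anti-PINK1 antibody, together with nuclear and cell stains, was scanned on a laser-scanning cytometer. Before staining, stable-line cells were incubated 24 hours with compounds at 5 concentrations; primary antibody 12 h at 10 degrees C.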
KB-V1 cytotox: qHTS assay for MDR1-selective chemotherapeutics: Primary screen using the drug-selected MDR subline cells KB-V1. KB-V1 MDR cells viability, CellTiter-Glo, 72 h. Potency, µM (doses to about 46.1 µM), usual class: cytotoxic. 400,000 compounds, 3.4% hits. AID 1347076, 2019; note: nearly all actives have a fitted effect of over 60% in size
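Following 72 h at 37 degrees C with compound, KB-V1 cell viability was read by CellTiter-Glo luminescence, medium being phenol-red-free DMEM plus 10% FBS; concentration-response parameters came from normalized, curve-fitted qHTS data.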
SW480 rereplic: A quantitative high throughput screen for small molecules that induce DNA re-replication in SW480 colon adenocarcinoma cells | SW480 DNA re-replication, Hoechst DNA content imaging, 48 h | AID 624297, 2012 | 340,000 compounds, 1.8% hits | Potency, µM (highest dose often 46.1 µM), hits mostly activators; note: nearly all actives have a fitted effect of over 55% in size
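Quantitative HTS format with DMSO vehicle controls; 48 hr drug incubation at 37 C, then 40 min Hoechst staining and scanning imager measurement at 405 nm excitation.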
KB-3-1 cytotox: qHTS assay for MDR1-selective chemotherapeutics: Primary screen using the parental adenocarcinoma cell KB-3-1; AID 1347075, 2019; KB-3-1 viability, CellTiter-Glo ATP luminescence, 72 h; Potency, µM (titrated, usually from 46.1 µM), usual class: cytotoxic; 400,000 compounds, 1.4% hits; note: nearly all actives have a fitted effect of over 60% in size
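Cells are dispensed, compounds pinned in, plates held at 37 °C for 72 h, then CellTiter-Glo is added and luminescence read after 10 minutes. Cell line: parental KB-3-1 in phenol-red-free DMEM, 10% FBS.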
12-LOX inh: Primary qHTS assay for inhibitors of human arachidonate 12S-lipoxygenase (ALOX12): Round 2; purified 12hLO, xylenol orange hydroperoxide absorbance; Polyunsaturated fatty acid lipoxygenase ALOX12 (Homo sapiens), P18054; 580,000 compounds, 1.1% hits; AID 1671190, 2021; Potency, µM (titrated, usually from 108 µM), usual class: inhibitors
Target sequence (P18054 whole entry, looked up): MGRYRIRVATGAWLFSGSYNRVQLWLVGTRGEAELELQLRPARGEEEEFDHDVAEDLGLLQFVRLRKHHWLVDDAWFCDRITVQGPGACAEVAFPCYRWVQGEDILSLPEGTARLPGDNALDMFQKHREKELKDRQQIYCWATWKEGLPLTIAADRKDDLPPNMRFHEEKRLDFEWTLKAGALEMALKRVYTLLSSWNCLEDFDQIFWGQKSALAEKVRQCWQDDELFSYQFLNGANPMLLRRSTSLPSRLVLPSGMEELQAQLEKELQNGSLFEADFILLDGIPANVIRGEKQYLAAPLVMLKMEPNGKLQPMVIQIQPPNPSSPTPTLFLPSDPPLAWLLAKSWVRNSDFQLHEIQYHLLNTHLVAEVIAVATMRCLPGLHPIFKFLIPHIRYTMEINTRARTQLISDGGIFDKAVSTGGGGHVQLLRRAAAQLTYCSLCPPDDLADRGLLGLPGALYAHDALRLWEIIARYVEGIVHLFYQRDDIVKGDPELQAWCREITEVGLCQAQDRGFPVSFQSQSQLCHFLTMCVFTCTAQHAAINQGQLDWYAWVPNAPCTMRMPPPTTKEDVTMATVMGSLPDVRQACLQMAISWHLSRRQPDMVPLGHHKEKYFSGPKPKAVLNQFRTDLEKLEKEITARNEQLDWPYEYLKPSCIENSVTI
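Purified human 12hLO (150 nM final) in 25 mM Hepes, 0.01% Triton X-100, pH 7.0 was preincubated 15 min at room temperature with compound. Then 40 uM arachidonic acid was added, 30 min. Hydroperoxide was read by Fe-XO absorbance ratio 573/405 nm.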
MCF10A rerep: A quantitative high throughput screen for small molecules that induce DNA re-replication in MCF 10a normal breast cells; MCF 10A DNA re-replication, Hoechst nuclear intensity, 48 h; Potency, µM (series often up to 46.1 µM), actives largely listed as activators; 350,000 compounds, 2.9% hits; note: nearly all actives have a fitted effect of over 50% in size
Each line names hits and unclear results; the compound was inactive in the other large screens; ! = not confirmed by another sample. The list is not random: actives were taken first. Their share in the collection is about 5.8%. Unless noted, calls come from the whole dose curve; as a rule, active = well fitted curve in the direction sought with a large enough effect; inconclusive = small, poorly fitted or top-dose-only effect, or another doubt; inactive = no such curve, though single readings can be large; an effect the other way counts as inactive or inconclusive.

Cc1ncc2c(n1)C[C@@H]1CC[C@H]2N1C(=O)c1ccc2c(c1)OCO2	none (no result: PINK1 modulator, KB-V1 cytotox, SW480 rereplic, KB-3-1 cytotox, MCF10A rerep)
C=C(C)C(=O)OC[N+](C)(C)CCOC(=O)C(O)(c1ccccc1)C1CCCC1 (configuration not stated)	none (no result: PINK1 modulator, KB-V1 cytotox, SW480 rereplic, KB-3-1 cytotox, MCF10A rerep)
O=C(Cc1c[nH]c2ccccc12)NNCc1ccc(N(CCCl)CCCl)cc1	SW480 rereplic 16µM, KB-3-1 cytotox inconclusive
COc1cc2c(cc1Oc1cccc(N(C)C)c1)NC(=O)C21CCN(CC2CC2)CC1	none (no result: PINK1 modulator, KB-V1 cytotox, SW480 rereplic, KB-3-1 cytotox, MCF10A rerep)
CCC(CC)c1cc([C@H]2CN3CC[C@H]2C[C@@H]3CNC(=O)Nc2cccc(C#N)c2)nc(-c2ccncc2)n1	none (no result: PINK1 modulator, KB-V1 cytotox, SW480 rereplic, KB-3-1 cytotox, MCF10A rerep)
O=C(CSC1c2ccccc2-c2ccccc21)N/N=C/c1ccc(C(=O)O)cc1	none
Cc1c(CC(=O)N2CCN(Cc3ccccc3)CC2)c(=O)oc2cc(O)ccc12	none (no result: PINK1 modulator, KB-V1 cytotox, SW480 rereplic, KB-3-1 cytotox, MCF10A rerep)
CC(C)NC(=O)NC[C@H]1C[C@@H]2CCN1C[C@@H]2c1cc(-c2ccc(F)cc2)nn1C	none (no result: PINK1 modulator, KB-V1 cytotox, SW480 rereplic, KB-3-1 cytotox, MCF10A rerep)
C[N+](C)(C)CC1CCCCC1=O (configuration not stated)	12-LOX inh 13µM (no result: PINK1 modulator, KB-V1 cytotox, SW480 rereplic, KB-3-1 cytotox, MCF10A rerep)
O=C(Cc1ccccc1)OCCN1CCOCC1	none
CCCCCCn1c(=O)c(C(=O)Nc2nc(CC(=O)OCC)cs2)c(O)c2ccccc21	KB-V1 cytotox 2.1µM, KB-3-1 cytotox inconclusive, MCF10A rerep inconclusive
Cc1ccc(OP2(=O)Nc3cc(C)c(C)cc3S2)cc1 (configuration not stated)	12-LOX inh 20µM
CCOC(=O)Cc1ccccc1	none (no result: PINK1 modulator, KB-V1 cytotox, SW480 rereplic, KB-3-1 cytotox, MCF10A rerep)
CC/C(=N\N1CCCCCC1)c1c(O)n(-c2ccccc2C)c(=O)[nH]c1=O	KB-V1 cytotox 11.6µM
COc1cc2c3cc1Oc1cc(ccc1O)C[C@@H]1c4c(cc(OC)c(O)c4Oc4ccc(cc4)C[C@H]3N(C)CC2)CCN1C	KB-V1 cytotox inconclusive, SW480 rereplic 10µM, 12-LOX inh inconclusive, MCF10A rerep 18µM!
Cc1ccccc1N1C(=O)NC(=O)/C(=C\c2cc(Br)c(N3CCOCC3)o2)C1=O	PINK1 modulator inconclusive, SW480 rereplic inconclusive, MCF10A rerep 7.3µM
COc1ccccc1-c1cc([C@H]2CN3CC[C@H]2C[C@@H]3COC(=O)Nc2ccc(C(C)C)cc2)nc(C)n1	12-LOX inh 45µM (no result: PINK1 modulator, KB-V1 cytotox, SW480 rereplic, KB-3-1 cytotox, MCF10A rerep)
C=C[C@H]1CN2CC[C@H]1C[C@@H]2CNC(=O)Nc1cccc(C#N)c1	none (no result: PINK1 modulator, KB-V1 cytotox, SW480 rereplic, KB-3-1 cytotox, MCF10A rerep)
N#Cc1cc(NC(=O)c2ccc(Cl)cc2)ccc1Sc1ccccc1	PINK1 modulator 25µM, KB-3-1 cytotox inconclusive (no result: SW480 rereplic, MCF10A rerep)
CC1OC(OC2CCC3(C=O)[C@H]4CCC5(C)C(C6=CC(=O)OC6)CCC5(O)[C@@H]4CCC3(O)C2)CC2OC(C)(C)OC12 (some centres not stated)	none (no result: PINK1 modulator, KB-V1 cytotox, SW480 rereplic, KB-3-1 cytotox, MCF10A rerep)
COC(=O)c1ccc(NC(=O)COC(=O)c2cn(C)c3ccccc23)cc1	none (no result: PINK1 modulator, KB-V1 cytotox, SW480 rereplic, KB-3-1 cytotox, MCF10A rerep)
Cc1cccc(C2=NCC(=O)N(CC(=O)NCc3ccco3)c3sc4c(c32)CCCC4)c1	KB-V1 cytotox 23.1µM
Cc1nc2ccccc2c(=O)n1/N=C/c1cc(Br)cc(Br)c1O	SW480 rereplic 7.3µM
C=CCON=C(C[C@H]1O[C@@H]2O[C@]3(C)CC[C@@H]4[C@H](C)CC[C@@H]([C@H]1C)[C@@]24OO3)[C@H]1O[C@@H]2O[C@]3(C)CC[C@H]4[C@H](C)CC[C@@H]([C@@H]1C)[C@@]24OO3	none (no result: PINK1 modulator, KB-V1 cytotox, SW480 rereplic, KB-3-1 cytotox, MCF10A rerep)
c1ccc(CCCN2CCN(CCOC(c3ccccc3)c3ccccc3)CC2)cc1	KB-V1 cytotox 10.3µM, SW480 rereplic inconclusive, KB-3-1 cytotox inconclusive, 12-LOX inh inconclusive, MCF10A rerep 5.17µM
CCOC(=O)[C@]12Cc3cc(Cl)ccc3[C@H]1N(C)C(=O)c1ccccc12	KB-3-1 cytotox inconclusive (no result: SW480 rereplic, MCF10A rerep)
CC(C)(C)NS(=O)(=O)c1ccc(OCC(=O)N2CCN(Cc3ccccc3)CC2)cc1	KB-V1 cytotox inconclusive
O=c1[nH]c(=O)n(-c2ccc(F)cc2)c(O)c1C=Nc1ccccc1N1CCCC1	PINK1 modulator 35µM, KB-V1 cytotox inconclusive, SW480 rereplic inconclusive
CC1C(OC(=O)CCC(=O)NC(C)(C)CO)O[C@H]2OC3(C)CC[C@H]4[C@H](C)CCC1C24OO3 (some centres not stated)	KB-V1 cytotox 13µM, SW480 rereplic inconclusive, KB-3-1 cytotox 10µM
O=C(c1ccccc1)C(Cc1ccccc1)N1CCOCC1 (configuration not stated)	KB-V1 cytotox 18.4µM
